Bioassay records deposited in PubChem BioAssay by National Center for Advancing Translational Sciences (NCATS).
EPAC2 ag = EPAC2 (human) agonism | 360,000 compounds, 0.079% hits | EPAC2 activation, biochemical qHTS; response scale: 100% = 6.5 mM cAMP response | Potency, µM (highest dose often 154 µM), for the others: at the highest dose activation, actives largely listed as activators | Q8WZA2; also: potency is read from the fitted curve at half-maximal effect; nearly all actives have a fitted effect of over 50% in size
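Exchange assay: 100 nM EPAC2 with 250 nM Rap1B-BODIPY-GDP and 50 uM GDP. Fluorescence (ex 480/em 540 nm) read every 5 min for 30 min at room temperature. Data normalized to 6.5 mM cAMP as agonist control.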
EPAC1 ag = activates human EPAC1 exchange factor; EPAC1 agonist qHTS, biochemical assay; response scale: 100% = response to 6.5 mM cAMP; Potency, µM (series often up to 154 µM), for the others: at the highest dose activation, most hits filed as activators; 360,000 compounds, 0.073% hits; also: potency is read from the fitted curve at half-maximal effect; nearly all actives have a fitted effect of over 60% in size
Target sequence (O95398 whole entry, looked up): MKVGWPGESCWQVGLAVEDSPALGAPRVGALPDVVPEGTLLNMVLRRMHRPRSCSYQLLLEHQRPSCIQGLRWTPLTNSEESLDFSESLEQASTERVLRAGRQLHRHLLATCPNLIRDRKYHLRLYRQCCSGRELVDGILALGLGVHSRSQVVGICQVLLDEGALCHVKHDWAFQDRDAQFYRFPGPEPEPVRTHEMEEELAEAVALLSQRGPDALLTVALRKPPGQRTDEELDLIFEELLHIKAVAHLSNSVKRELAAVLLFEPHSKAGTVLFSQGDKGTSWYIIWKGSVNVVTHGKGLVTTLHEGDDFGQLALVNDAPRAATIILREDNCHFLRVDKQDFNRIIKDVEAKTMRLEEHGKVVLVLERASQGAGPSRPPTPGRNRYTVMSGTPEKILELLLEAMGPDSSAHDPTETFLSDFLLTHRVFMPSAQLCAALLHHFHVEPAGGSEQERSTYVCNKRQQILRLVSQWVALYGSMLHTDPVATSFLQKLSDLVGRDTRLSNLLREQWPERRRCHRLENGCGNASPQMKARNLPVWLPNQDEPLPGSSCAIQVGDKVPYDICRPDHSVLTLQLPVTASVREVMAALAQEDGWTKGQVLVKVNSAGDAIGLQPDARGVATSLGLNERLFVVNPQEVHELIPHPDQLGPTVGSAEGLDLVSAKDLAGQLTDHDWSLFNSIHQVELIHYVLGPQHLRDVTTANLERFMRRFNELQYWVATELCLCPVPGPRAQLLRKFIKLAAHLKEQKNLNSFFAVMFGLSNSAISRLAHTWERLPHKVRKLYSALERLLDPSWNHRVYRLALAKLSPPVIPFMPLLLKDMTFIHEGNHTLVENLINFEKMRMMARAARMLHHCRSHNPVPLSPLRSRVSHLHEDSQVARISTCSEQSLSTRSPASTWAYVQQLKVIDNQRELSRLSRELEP
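EPAC1 100 nM, Rap1B–BODIPY-GDP 250 nM, unlabeled GDP 50 uM; compound titration; 5 min RT; kinetic read ex480/em540 at 5-min intervals ×30 min; data normalized to 6.5 mM cAMP agonist control.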
EPAC2 antag = EPAC2 (human) antagonism | Q8WZA2 | EPAC2 GEF exchange of Rap1B-BODIPY-GDP, fluorescence | Potency, µM (highest dose often 114 µM), for the others: top-dose activity, negative = inhibition, actives largely listed as inhibitors | 360,000 compounds, 0.18% hits | AID 720708; also: potency is read from the fitted curve at half-maximal effect; % is scaled to controls: 0 for no effect and ±100 for the full control effect; nearly all actives have a fitted effect of over 45% in size
hERG WT inh = KCNH2 (human, wildtype) channel inhibition | U2OS, BacMam KCNH2, thallium flux FluxOr; stronger effect = lower value | activity change, % at 1.84 µM | 340,000 compounds, 0.37% hits;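 active = maximum activity change below -70%; inconclusive = maximum activity change between -70% and -50%; inactive = maximum activity change above -50%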; also: % is scaled to controls: 0 for no effect and ±100 for the full control effect
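U2OS cells transduced with wild-type KCNH2 virus are loaded with FluxOr dye for 45 min, and thallium flux is measured in kinetic reads before and after stimulation buffer. Rate constants are normalized to DMSO controls.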
KCNH2 3.1 block = inhibitors of human KCNH2 3.1 potassium channel isoform; activity change, % (tested at about 1.8 µM); U2OS KCNH2 3.1, thallium flux FluxOr; stronger effect = lower value; AID 720553; 340,000 compounds, 0.95% hits;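 active = maximum activity change below -70%; inconclusive = maximum activity change from -70% to -50%; inactive = maximum activity change above -50%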;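 also: thallium influx rate constant from kinetic fluorescence after stimulation buffer; % is scaled to controls: 0 for no effect and ±100 for the full control effect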
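Measured as rate of thallium-driven FluxOr signal in transduced U2OS cells carrying the 3.1 channel, read kinetically for 2 min upon stimulation; values are rate constants scaled to DMSO control wells.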
EPAC1 antagonist = EPAC1 (human) antagonism. EPAC1 GEF assay, Rap1b-BODIPY-GDP exchange fluorescence. 360,000 compounds, 0.14% hits. Potency, µM (highest dose often 115 µM), without a hit: at the top dose activity change, negative = inhibition, usual class: inhibitors;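 also: potency is read from the fitted curve at half-maximal effect; plate controls were vehicle for no effect and positive control for full effect; nearly all actives have a fitted effect of over 50% in size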
* = called active by the depositor; ? = inconclusive; . = not tested or not shown; [ ] = remark or other dose. An excerpt weighted towards active compounds, which were near 1.4% of everything screened. Unless noted, calls follow the shape of the dose curve; as a rule, active = well fitted curve in the direction sought with a large enough effect; inconclusive = small, poorly fitted or top-dose-only effect, or another doubt; inactive = no such curve, though single readings can be large; an effect the other way counts as inactive or inconclusive.

SMILES	EPAC2 ag	EPAC1 ag	EPAC2 antag	hERG WT inh	KCNH2 3.1 block	EPAC1 antagonist
COc1ccccc1NC(=O)Nc1nc(CC(=O)NCc2ccc(F)cc2)cs1	3%	5%	-11%	3	-4	-3%
COc1ccc2c(COC(=O)[C@H](C)NS(=O)(=O)c3ccccc3F)cc(=O)oc2c1	4%	-1%	-7%	4	-3	-12%
CN(C)c1ccc(/C=C/C(=O)c2ccc3c(c2)OCO3)cc1	100µM*	63µM*	59%	-6	-21	89%
O=C(CCCc1ccccc1)N1CCN(C2CCCCC2)CC1	10%	1%	12%	5	16	-21%
COC(=O)CSc1nnc(CNS(=O)(=O)c2ccc(C)cc2)n1C	5%	-5%	14%	-253*	4	6%
O=C1S/C(=C\c2ccc(O)c([N+](=O)[O-])c2)C(=O)N1c1ccccc1Cl	5%	-22%	?	20	19	56µM*
Cc1nc2c(C)cccn2c1C(=O)c1ccccc1	-4%	-8%	0%	-5	-84*	-6%
COc1ccc2[nH]c(=O)c(-c3nnn(-c4ccc(Cl)nc4)n3)cc2c1	0%	-9%	3%	-2	-99*	?
CCn1c(=S)sc2c(=O)n(CC(=O)Nc3ccccc3C(F)(F)F)c(C)nc21	13%	8%	-5%	-7	20	27%
CSCCC(NC(=O)c1ccc(Cl)c([N+](=O)[O-])c1)C(=O)N1CCN(C/C=C/c2ccccc2)CC1 (stereo not given)	-1%	5%	-9%	-42	-97*	-6%
Cc1cccc(C)c1-n1nnnc1C(c1ccnc2ccccc12)N(C)Cc1ccc(Cl)c(Cl)c1 (stereo not given)	12%	15%	4%	.	.	3%
O=C(CNC(=O)c1ccc(Cl)cc1Cl)OCc1cn2cc(Br)ccc2n1	5%	-1%	0%	2	14	-6%
O=C(CCCOc1ccccc1)Nc1ccc(Cl)cn1	0%	6%	1%	0	-105*	?
COc1ccc(C(=O)N2CCN(c3ccc(NC(=O)Cc4ccccc4)cc3)CC2)cc1	7%	-7%	14%	-25	-83*	11%
CN(C)S(=O)(=O)c1cccc(NC(=O)c2ccc(-n3cncn3)c([N+](=O)[O-])c2)c1	1%	2%	5%	6	11	-10%
CCn1cc(CN2CCCC(CNS(=O)(=O)c3ccc(OC)cc3)C2)cn1 (stereo not given)	8%	4%	-3%	2	.	-9%
COc1ccc(C(=O)Nc2ccccc2N2CCN(C(=O)C(C)C)CC2)cc1Cl	-2%	0%	-8%	-4	-3	5%
Cc1occc1C(=O)N=Nc1c(O)n(C)c2ccccc12	-7%	-6%	14%	-1	-6	-7%
CCN(CC)CCNC(=O)C1(O)c2cc(Br)ccc2NC(=O)N1c1ccccc1 (stereo not given)	7%	4%	9%	2	10	-5%
CC(C)NC(=O)c1cc(C2CCCCN2S(=O)(=O)c2cccc3cccnc23)on1 (stereo not given)	1%	-3%	2%	.	.	0%
COC(=O)c1cc(NC(=O)c2cc(C)oc2C)cc(C(=O)OC)c1	1%	2%	-5%	-193*	-14	-14%
O=C(c1ccco1)N(CCC(c1ccccc1)c1ccco1)Cc1ccccc1 (stereo not given)	4%	2%	?	46	.	89µM*
CCn1c(=O)cc(OCC(=O)NCCCN2CCC(C)CC2)c2ccccc21	9%	5%	2%	-23	-77*	-3%
COC(=O)[C@H]1[C@H]2C[C@@H]3c4[nH]c5cc(OC)ccc5c4CCN3C[C@H]2C[C@@H](OC(=O)c2ccc(N)cc2)[C@@H]1OC	5%	1%	-1%	-6	-8	7%
CCN(CC)C(=O)CSc1nnc(-c2cccs2)n1Cc1ccco1	10µM*	0%	11%	5	0	8%
SMILES	EPAC2 ag	EPAC1 ag	EPAC2 antag	hERG WT inh	KCNH2 3.1 block	EPAC1 antagonist
COn1c(-c2ccccc2)nc2ccc(Cl)cc21	10%	15%	-4%	-6	-94*	2%
Cc1cc(N2CCN(S(=O)(=O)c3ccc(Cl)c(Cl)c3)CC2)c2ccccc2n1	20%	15%	1%	?	-113*	3%
CCCNC(=O)C[C@H]1CC[C@@H]2[C@H](COC[C@@H](O)CN2C(=O)c2ccccn2)O1	7%	-1%	7%	.	.	5%
O=c1c2c3c(sc2nc(N2CCNCC2)n1CCc1ccccc1)CCCCC3	15%	2%	6%	0	-9	-4%
CCCN1C(=O)/C(=C/C=C2\N(CC)c3ccccc3C2(C)C)SC1=S	-12%	22%	21%	-91*	-5	17%
CC(C)CN(CC(C)C)C1=N/C(=C\c2ccco2)C(=O)N1c1ccccc1	-2%	-13%	?	7	-2	-9%
COc1cccc(C(C)(O)c2nc(-c3cnn(C)c3)cs2)c1 (stereo not given)	12%	-16%	10%	.	.	-8%
Cc1cc(C)cc(OCC(=O)NNC(=O)CN2C(=O)c3ccccc3C2=O)c1	-8%	-12%	-3%	13	2	-4%
O=C(O)c1ccc(COc2ccccc2/C=C2/NC(=O)N(c3cccc(Cl)c3)C2=O)cc1	20%	89µM*	?	4	1	?
CCc1nc2ccc(C(=O)NCCCN(C)C)cn2c1N(C)CCCc1ccccc1	9%	-2%	-1%	.	.	14%
CCN(CC)c1ccc(/C=N/NC(=O)c2nnn(-c3nonc3N)c2CN(C)C2CCCCC2)cc1	5%	5%	-2%	-17	-88*	-8%
COc1ccc(CN2CCC(Cc3ccccc3)CC2)cc1OC	1%	10%	1%	26	1	3%
CN1CCC(Oc2ccccc2Sc2ccccc2)CC1	-2%	-4%	0%	-71*	5	-13%
O=C(/C=C/c1ccc(F)cc1)NCCCN1CCN(CCCNC(=O)/C=C/c2ccc(F)cc2)CC1	-7%	-5%	1%	-43	-92*	30%
CCCC[C@@H](CNC)NC[C@H](Cc1ccc(O)cc1)NCCc1ccc(OCC)cc1	6%	5%	5%	-24	-71*	-7%
Cc1nn(CC(=O)NCCCN2CCN(Cc3ccccc3)CC2)c(=O)c2cc(-c3ccccc3)nn12	5%	6%	-4%	31	-49	3%
CC(C)c1cn(CC[C@@H]2CC[C@@H](NC(=O)C3CCCCC3)[C@@H](CO)O2)nn1	11%	-19%	2%	.	.	31%
COc1ccc(NC(=O)CN2CCCC2)cc1	8%	1%	-1%	-1	-10	-2%
